Assay [1] has as its target Cytochrome P450 2C9 (Homo sapiens) (UniProt P11712). The assay can be described thus: Cytochrome P450 Family 2 Subfamily C Member 9 (CYP2C9) small molecule antagonists: luciferase reporter qHTS assay (AID 1671198). For activity change, negative = inhibition: series mostly up to about 120 µM. Note: potency is the fitted concentration of half-maximal effect. The method in brief:
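CYP2C9 activity was measured with a P450-Glo proluciferin substrate. Enzyme–substrate mix was held with compound for 10 min at room temperature, then NADPH regeneration solution was added for 1 h at 37C. Luciferin product was read as luminescence.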
(In a reporter assay the amount or activity of a reporter protein is the signal.)

Assay [2] has as its target Cytochrome P450 1A2 (Homo sapiens) (UniProt P05177). The assay can be described thus: Cytochrome P450 Family 1 Subfamily A Member 2 (CYP1A2) small molecule antagonists: luciferase reporter qHTS assay (AID 1671199). For activity change, negative = inhibition: series mostly up to about 120 µM. Note: potency is the fitted concentration of half-maximal effect. The method in brief:
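Steps: enzyme-substrate mix dispensed; test compounds and furafylline control pinned in; 10 min room temperature; NADPH regeneration solution added, 1 h; reaction stopped with luciferin detection reagent; luminescence read after 20 min.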

Assay [3] has as its target Voltage-gated inwardly rectifying potassium channel KCNH2 (Homo sapiens) (UniProt Q12809). The assay can be described thus: Human Ether-a-go-go-Related Gene (hERG) channel small molecule antagonists: fluorescence cell-based qHTS assay (AID 1671200).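 Note: hERG-expressing U2OS cells given a thallium stimulus after FluxOR II dye loading; series mostly up to about 77 µM.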 The method in brief: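 Thallium served as the potassium surrogate; its influx into dye-loaded U2OS cells carrying the channel was measured by fluorescence over 2 min.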
(In general: The hERG channel carries a current that helps repolarise heart muscle cells.)

The target of assay [4] is Cytochrome P450 3A4 (Homo sapiens) (UniProt P08684). In words: Cytochrome P450 Family 3 Subfamily A Member 4 (CYP3A4) small molecule antagonists: luciferase reporter qHTS assay (AID 1671201). For activity change, negative = inhibition: series mostly up to about 120 µM. Note: potency is the fitted concentration of half-maximal effect. The method in brief:
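Relative luminescence units after 20 min with luciferin detection reagent served as read-out. Beforehand, CYP3A4 turned over a proluciferin substrate for 1 h at room temperature with NADPH regeneration, following 10 min compound preincubation.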

Records with an inconclusive call do not appear. A number with no mark means an inactive call. Active and inactive are the calls of the source. Calls come from the whole dose curve; as a rule, active = well fitted curve in the direction sought with a large enough effect in the repeat runs; inconclusive = weak or mixed curves; inactive = no such curve, though single readings can be large; an effect the other way counts as inactive or inconclusive.
% is set by controls: 0 for no effect and ±100 for the full control effect.
Note: nearly all actives have a fitted effect of over 50% in size.

Sequence of Cytochrome P450 1A2 (Homo sapiens) (P05177 whole entry, looked up): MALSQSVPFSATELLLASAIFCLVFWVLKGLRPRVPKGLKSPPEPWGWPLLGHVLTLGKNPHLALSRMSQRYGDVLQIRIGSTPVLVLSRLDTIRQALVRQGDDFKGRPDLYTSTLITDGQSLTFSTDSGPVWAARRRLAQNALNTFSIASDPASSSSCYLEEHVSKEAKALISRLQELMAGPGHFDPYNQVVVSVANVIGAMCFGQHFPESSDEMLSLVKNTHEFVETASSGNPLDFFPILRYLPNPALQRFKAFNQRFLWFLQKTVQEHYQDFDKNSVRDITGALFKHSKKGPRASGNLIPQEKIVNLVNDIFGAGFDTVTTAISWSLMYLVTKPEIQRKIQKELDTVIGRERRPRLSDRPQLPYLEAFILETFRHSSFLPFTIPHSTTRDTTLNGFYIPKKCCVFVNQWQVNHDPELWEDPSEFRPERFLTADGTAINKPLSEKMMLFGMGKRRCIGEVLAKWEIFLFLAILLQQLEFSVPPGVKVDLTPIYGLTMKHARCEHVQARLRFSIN
Sequence of Cytochrome P450 3A4 (Homo sapiens) (P08684 whole entry, looked up): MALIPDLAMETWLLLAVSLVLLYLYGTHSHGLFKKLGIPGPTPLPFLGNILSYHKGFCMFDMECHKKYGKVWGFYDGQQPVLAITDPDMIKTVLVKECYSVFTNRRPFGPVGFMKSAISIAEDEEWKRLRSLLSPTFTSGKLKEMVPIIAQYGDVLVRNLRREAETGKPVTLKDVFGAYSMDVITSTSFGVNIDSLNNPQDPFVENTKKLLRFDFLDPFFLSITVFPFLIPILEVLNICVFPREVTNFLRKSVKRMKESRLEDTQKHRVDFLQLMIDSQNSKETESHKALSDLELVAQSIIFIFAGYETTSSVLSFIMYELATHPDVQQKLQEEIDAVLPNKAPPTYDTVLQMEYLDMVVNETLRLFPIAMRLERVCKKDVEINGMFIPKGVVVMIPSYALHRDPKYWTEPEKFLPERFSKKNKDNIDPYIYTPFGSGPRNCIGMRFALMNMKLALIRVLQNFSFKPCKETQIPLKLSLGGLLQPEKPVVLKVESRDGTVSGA
Sequence of Cytochrome P450 2C9 (Homo sapiens) (P11712 whole entry, looked up): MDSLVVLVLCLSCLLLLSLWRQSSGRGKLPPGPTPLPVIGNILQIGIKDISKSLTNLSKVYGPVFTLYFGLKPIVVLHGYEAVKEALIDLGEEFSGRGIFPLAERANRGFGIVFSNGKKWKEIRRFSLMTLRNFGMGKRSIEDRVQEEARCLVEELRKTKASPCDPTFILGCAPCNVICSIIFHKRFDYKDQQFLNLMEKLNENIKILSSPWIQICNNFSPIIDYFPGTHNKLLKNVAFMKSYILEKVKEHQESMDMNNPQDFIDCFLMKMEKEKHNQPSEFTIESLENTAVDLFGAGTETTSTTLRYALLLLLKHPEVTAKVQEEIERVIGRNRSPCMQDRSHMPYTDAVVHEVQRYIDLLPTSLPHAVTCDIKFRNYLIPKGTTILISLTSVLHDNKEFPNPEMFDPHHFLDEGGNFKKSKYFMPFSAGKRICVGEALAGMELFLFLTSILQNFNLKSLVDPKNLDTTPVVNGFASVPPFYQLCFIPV
Sequence of Voltage-gated inwardly rectifying potassium channel KCNH2 (Homo sapiens) (Q12809 whole entry, looked up): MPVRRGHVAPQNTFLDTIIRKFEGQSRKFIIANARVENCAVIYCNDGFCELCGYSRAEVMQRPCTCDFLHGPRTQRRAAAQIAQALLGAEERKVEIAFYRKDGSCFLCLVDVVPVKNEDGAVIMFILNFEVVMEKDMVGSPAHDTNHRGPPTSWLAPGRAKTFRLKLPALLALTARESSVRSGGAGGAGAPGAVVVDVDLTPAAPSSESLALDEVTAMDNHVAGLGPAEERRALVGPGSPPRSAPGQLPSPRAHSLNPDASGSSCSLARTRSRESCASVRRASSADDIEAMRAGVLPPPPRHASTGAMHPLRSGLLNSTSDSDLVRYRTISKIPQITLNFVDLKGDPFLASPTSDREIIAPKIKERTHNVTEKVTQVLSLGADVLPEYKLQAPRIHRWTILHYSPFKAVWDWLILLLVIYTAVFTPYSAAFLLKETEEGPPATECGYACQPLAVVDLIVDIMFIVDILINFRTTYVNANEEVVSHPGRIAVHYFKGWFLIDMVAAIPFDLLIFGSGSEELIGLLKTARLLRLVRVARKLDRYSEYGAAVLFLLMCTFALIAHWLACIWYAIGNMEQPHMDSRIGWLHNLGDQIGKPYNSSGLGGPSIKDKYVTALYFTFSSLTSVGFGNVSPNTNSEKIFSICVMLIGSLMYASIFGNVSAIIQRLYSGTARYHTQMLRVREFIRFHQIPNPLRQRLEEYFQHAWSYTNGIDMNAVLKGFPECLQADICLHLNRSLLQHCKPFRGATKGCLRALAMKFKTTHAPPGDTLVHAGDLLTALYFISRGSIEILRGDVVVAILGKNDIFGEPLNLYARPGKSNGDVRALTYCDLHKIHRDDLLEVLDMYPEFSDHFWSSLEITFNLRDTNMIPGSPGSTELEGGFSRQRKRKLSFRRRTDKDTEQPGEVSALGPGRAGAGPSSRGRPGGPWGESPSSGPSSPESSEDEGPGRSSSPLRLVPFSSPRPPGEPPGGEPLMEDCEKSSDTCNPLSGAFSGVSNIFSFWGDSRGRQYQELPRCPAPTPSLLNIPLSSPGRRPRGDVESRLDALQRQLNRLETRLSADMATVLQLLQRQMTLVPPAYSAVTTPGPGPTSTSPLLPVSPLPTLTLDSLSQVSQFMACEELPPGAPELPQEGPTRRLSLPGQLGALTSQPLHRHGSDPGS

As for `O=S(=O)(O)c1ccc2cc(O)c(S(=O)(=O)O)cc2c1`, the Potency entry in assay [1], in assay [2], in assay [3] and in assay [4] was “inactive” in each case.

As to `O=S(=O)(O)c1cc(O)c2ccc(Nc3ccccc3)cc2c1`, the Potency in assay [1] was 39.9 µM (active). In addition, the Potency entry in assay [2], in assay [3] and in assay [4] was “inactive” throughout.

On to `CC(C)(C)c1cc(CCC(=O)NN)cc(C(C)(C)C)c1O`, for which the Potency in assay [1] was 5.03 µM (active); in assay [2], 8.94 µM (active); in assay [4] it was 0.159 µM (active). Besides, the Potency entry in assay [3] is “inactive”.

In the case of `CC(C)CCCC(C)(C)O`, the Potency entry in assay [1], in assay [2], in assay [3] and in assay [4] was “inactive” throughout.

For the compound `CCOC(=O)CC(=O)c1ccccc1`, the Potency was 35.6 µM (active) in assay [1] and 28.3 µM (active) in assay [2]. Moreover, the Potency entry in assay [3] and in assay [4] was “inactive” each time.

For `CC(=O)N[C@@H](CCC(=O)O)C(=O)O`, the Potency result in assay [1], in assay [2], in assay [3] and in assay [4] was “inactive” in each case.

As for `CCC(C)NC(N)=O` (stereo unspecified), the Potency entry in assay [1], in assay [2] and in assay [4] was “inactive” in each case.

Turning to `O=C(OCc1ccccc1)C(=O)OCc1ccccc1`, the Potency result in assay [1], in assay [2], in assay [3] and in assay [4] was “inactive” each time.

Take `COC(=O)c1ccccc1C(=O)c1ccc(OCCN2CCCCC2)cc1`: the Potency result in assay [1], in assay [2], in assay [3] and in assay [4] was “inactive” throughout.

Regarding `CCN1CCc2nc(N)oc2CC1`, the Potency result in assay [1], in assay [2], in assay [3] and in assay [4] was “inactive” throughout.

For the compound `ClCCCl`, the Potency entry in assay [1], in assay [2], in assay [3] and in assay [4] was “inactive” throughout.

Take `NS(=O)(=O)c1ccc(NC(=O)CCC(=O)O)cc1`: the Potency entry in assay [1], in assay [2], in assay [3] and in assay [4] was “inactive” each time.

Turning to `CC(=O)Nc1ccc(S(=O)(=O)Nc2ccc([N+](=O)[O-])cc2)cc1`, in assay [1], the Potency is 13.8 µM (active). Also, the Potency entry in assay [2], in assay [3] and in assay [4] was “inactive” in each case.

As for `C=Cc1ccccn1`, the Potency result in assay [1], in assay [2], in assay [3] and in assay [4] was “inactive” throughout.

In the case of `Cc1cc(Cl)c(C)cc1Cl`, the Potency entry in assay [1], in assay [2], in assay [3] and in assay [4] was “inactive” in each case.

For the compound `O=C1c2ccccc2C(=O)C1c1ccccc1`, the Potency entry in assay [1], in assay [2], in assay [3] and in assay [4] was “inactive” each time.

For the compound `CCCCC(CC)COCCO` (stereo unspecified), the Potency result in assay [1], in assay [3] and in assay [4] was “inactive” in each case. In addition, the Potency in assay [2] was 17.8 µM (active).

Take `Oc1ccccc1-c1nnco1`: the Potency result in assay [1], in assay [3] and in assay [4] was “inactive” in each case. The Potency in assay [2] was 30.9 µM (active).

On to `O=S(O)(O)=S`, for which the activity change, negative = inhibition in assay [1] was -6.3% [at 10.5 µM]; in assay [2], -12.3% [at 10.5 µM]; in assay [3], -2.48% [at 6.97 µM]; in assay [4], 0.412% [at 10.5 µM].

With `CNS(=O)(=O)CCc1ccc2[nH]cc(C3CCN(C)CC3)c2c1`, the Potency entry in assay [1], in assay [2], in assay [3] and in assay [4] was “inactive” throughout.

For `CC(=O)c1sc(C)nc1C`, the Potency result in assay [1], in assay [2], in assay [3] and in assay [4] was “inactive” throughout.

As to `COC(=O)CCc1ccc(OCC(O)CNC(C)C)cc1` (stereo unspecified), the Potency result in assay [1], in assay [2], in assay [3] and in assay [4] was “inactive” in each case.

With `CCn1ccc(NS(=O)(=O)c2ccc(N)cc2)nc1=O`, the Potency entry in assay [1], in assay [2], in assay [3] and in assay [4] was “inactive” throughout.

For `O=C(CS(=O)Cc1ccco1)NC/C=C\COc1cc(CN2CCCCC2)ccn1` (stereo unspecified), the Potency entry in assay [1], in assay [2], in assay [3] and in assay [4] was “inactive” throughout.

`CCOc1cc(NC(C)=O)ccc1C(=O)OC`: the Potency result in assay [1], in assay [3] and in assay [4] was “inactive” in each case. The Potency in assay [2] is 5.49 µM (active).

In the case of `CCCOC(=O)C(C)O` (stereo unspecified), the Potency entry in assay [1], in assay [3] and in assay [4] was “inactive” each time. Further, the Potency in assay [2] is 40.8 µM (active).

In the case of `C=C(C)C1CCC(C)(O)CC1` (stereo unspecified), the Potency result in assay [1], in assay [2], in assay [3] and in assay [4] was “inactive” in each case.

Consider `Cc1ccccc1N=O`, for which the Potency entry in assay [1] and in assay [3] was “inactive” throughout. In addition, the Potency was 41 µM (active) in assay [2] and 36.5 µM (active) in assay [4].

Take `C=C(C)C(=O)OCC(C)(C)COC(=O)C(=C)C`: the Potency entry in assay [1], in assay [2] and in assay [4] was “inactive” each time.

For `OCCCCC(O)CO` (stereo unspecified), in assay [1], the Potency is 67.2 µM (active). The Potency result in assay [2], in assay [3] and in assay [4] was “inactive” each time.

On to `CC(=O)NCc1c(I)c(NC(C)=O)c(I)c(C(=O)O)c1I`, for which the Potency result in assay [1], in assay [2], in assay [3] and in assay [4] was “inactive” each time.

Consider `CN=C(NC#N)Nc1ccc(C2=NNC(=O)CC2C)cc1` (stereo unspecified), for which the Potency result in assay [1], in assay [2] and in assay [4] was “inactive” each time.

`N#Cc1ccc(C(=O)O)cc1`: the Potency entry in assay [1], in assay [3] and in assay [4] was “inactive” in each case.

Consider `COc1cc2c(cc1OC)[C@@H]1CC(=O)[C@@H](CC(C)C)CN1CC2`, for which the Potency in assay [1] is 11 µM (active). In addition, the Potency result in assay [3] was “inactive”.

With `C=C1CC/C=C(\C)CC[C@@H]2[C@@H]1CC2(C)C`, the Potency entry in assay [1], in assay [2] and in assay [4] was “inactive” throughout.

Turning to `CC(=O)Nc1cccc(C)c1`, the Potency result in assay [1], in assay [3] and in assay [4] was “inactive” each time.

With `CC1=CCC(C(C)C)=CC1`, the Potency entry in assay [1], in assay [2] and in assay [4] was “inactive” throughout.

As to `NS(=O)(=O)c1cc2c(cc1Cl)CN(C1CCCCC1)C2=O`, the Potency result in assay [1], in assay [2] and in assay [4] was “inactive” in each case.

On to `C#CC(C)N(C)C(=O)Nc1ccc(Cl)cc1` (stereo unspecified), for which the values for the Potency in assay [1] and in assay [2] were 4.47 µM (active) and 3.99 µM (active), respectively. Moreover, in assay [4], the Potency result is “inactive”.

Regarding `CCCC/C=C/C=C\C=O`, the Potency result in assay [1] and in assay [2] was “inactive” in each case. In addition, in assay [4], the Potency was 39.9 µM (active).

As to `O=C(O)c1cc(Br)c(O)c(Br)c1`, the Potency in assay [1] is 71 µM (active); in assay [2], 39.9 µM (active). Besides, in assay [4], the Potency entry is “inactive”.

Take `N[C@@H](CCC(=O)Nc1ccc([N+](=O)[O-])cc1)C(=O)O`: the Potency result in assay [1], in assay [2] and in assay [4] was “inactive” each time.

Regarding `O=C(O)CCSSCCC(=O)O`, the Potency result in assay [1], in assay [3] and in assay [4] was “inactive” each time.

As for `Cc1cccc(OCC(O)CNC(C)(C)C)c1C` (stereo unspecified), the Potency result in assay [1], in assay [3] and in assay [4] was “inactive” throughout.

`C[Si](C)(C)C`: the Potency entry in assay [1], in assay [3] and in assay [4] was “inactive” each time.

Consider `O=C(O)C(=O)Cc1ccccc1`, for which the Potency result in assay [1], in assay [3] and in assay [4] was “inactive” throughout.

(Values after PubChem BioAssay (Tox21).)
